This is a sample that favours compounds with a hit; in the whole collection about 10% have one here.
JMJD2A Tudor = JMJD2A Tudor domain (human) inhibition; O75164; AlphaScreen JMJD2A-Tudor / H3K4me3 peptide binding; AID 504339; Potency, µM (doses to about 114 µM), inactives show at the top dose activity change, negative = inhibition, most hits filed as inhibitors; 4.4% of 390,000 active; further: potency means the concentration at half of the fitted maximal effect; on the % scale 0 is the no-effect control and ±100 the full control effect; nearly all actives have a fitted effect of over 50% in size
HP1b binding inh = blocks HP1-beta chromodomain binding to methylated histone tails | P83916 | AlphaScreen HP1-beta / biotin-H3K9me3 peptide binding | Potency, µM (doses to about 114 µM), inactives show top-dose activity change, negative = inhibition, usual class: inhibitors | 0.56% of 390,000 active; further: potency means the concentration at half of the fitted maximal effect; nearly all actives have a fitted effect of over 70% in size
Target sequence (P83916 whole entry, looked up): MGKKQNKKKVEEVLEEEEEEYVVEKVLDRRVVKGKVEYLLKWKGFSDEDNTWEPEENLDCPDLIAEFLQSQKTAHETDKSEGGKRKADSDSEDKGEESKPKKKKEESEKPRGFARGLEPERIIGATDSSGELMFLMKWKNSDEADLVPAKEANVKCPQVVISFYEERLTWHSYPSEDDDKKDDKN
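Compound inhibition of the preformed complex between 50 nM HP1-beta and 50 nM biotinylated H3K9me3 peptide was read by AlphaScreen. Buffer was PBS pH 7.4 with 0.01% Tween-20. Incubations ran 30 min at room temperature, with 10 ug/mL donor/acceptor beads.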
BAZ2B inh = blocks human BAZ2B. Q9UIF8. AlphaScreen BAZ2B-H3K14Ac peptide displacement. Potency, µM (doses to about 114 µM), for the others: top-dose activity change, negative = inhibition, actives largely listed as inhibitors. 4.4% of 360,000 active; further: potency means the concentration at half of the fitted maximal effect; on the % scale 0 is the no-effect control and ±100 the full control effect; nearly all actives have a fitted effect of over 60% in size
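AlphaScreen displacement: compounds (up to 110uM) incubated 30 min at room temperature with a preformed 50 nM BAZ2B/50 nM biotinylated H3K14Ac peptide complex in PBS pH 7.4 with Tween-20. Donor and acceptor beads at 10 ug/mL final added, 20 min light-protected before reading.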
G9a block = G9a (human) methyltransferase inhibition; Q96KQ7; G9a H3K9 monomethylation, AlphaScreen, 2 h; Potency, µM (doses to about 102 µM), for inactives: at the highest dose activity, negative = inhibition, hits mostly inhibitors; 8.8% of 350,000 active; AID 504332; further: potency means the concentration at half of the fitted maximal effect; on the % scale 0 is the no-effect control and ±100 the full control effect; nearly all actives have a fitted effect of over 75% in size
Target sequence (Q96KQ7 913-1193 limits assumed): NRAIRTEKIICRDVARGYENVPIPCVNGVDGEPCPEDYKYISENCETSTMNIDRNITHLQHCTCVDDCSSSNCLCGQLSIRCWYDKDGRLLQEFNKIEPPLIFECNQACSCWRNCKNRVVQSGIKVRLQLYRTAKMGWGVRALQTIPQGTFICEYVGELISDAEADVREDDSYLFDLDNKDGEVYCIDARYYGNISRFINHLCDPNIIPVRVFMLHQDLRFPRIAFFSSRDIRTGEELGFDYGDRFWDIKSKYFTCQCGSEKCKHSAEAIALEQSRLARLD
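Signal arises when biotinylated H3K9 peptide, once monomethylated, bridges streptavidin donor and antibody-captured acceptor beads. Enzyme at 20 nM was preincubated 15 min with test compounds; peptide 500 nM and SAM 20 uM then reacted for 2 h.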
CtBP-E1A inh = CtBP/E1A binding inhibition; AlphaScreen GST-E1A/His-CtBP binding, 1536-well; hits give low values; activity change, % (no concentration beside the values); 0.49% of 340,000 active; AID 651724; in the data active means activity change below about -65%; inconclusive means mostly about -30% to -63%; further: on the % scale 0 is the no-effect control and ±100 the full control effect
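Protein mix (5X: 125 nM each GST-E1A, His-CtBP) was incubated with pinned compound 2 h at 37 deg C in dark, in 50 mM Tris pH 8.0 buffer with 300 mM NaCl. Glutathione donor and nickel acceptor beads followed; AlphaScreen signal read after 1 h.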
Six1-Eya2 inh = inhibitors of human Six1/Eya2 interaction; 0.56% of 360,000 active; AlphaScreen GST-Six1/His-Eya2 binding, biochemical; hits give low values; AID 651725; activity change, % (concentration not given with the values); Q15475+O00167; in the data active means activity change below about -65%; inconclusive means mostly about -30% to -63%; further: on the % scale 0 is the no-effect control and ±100 the full control effect
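AlphaScreen luminescence read after one hour at 37 °C in darkness. Pin-transferred compounds met GST-Six1 and His-Eya2 protein (5X stock 250 nM/500 nM) plus glutathione donor and Ni-chelate acceptor beads (5X, 50 ug/mL).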
Numbers without * were called inactive; ? = inconclusive; · = not tested or not shown; [ ] = remark or other dose. Unless noted, the call rests on the fitted dose curve; in most records, active means well fitted inhibition curve with a large enough effect; inconclusive means small, poorly fitted or top-dose-only effect; inactive means no such curve, though single readings can be large or run the other way.

SMILES	JMJD2A Tudor	HP1b binding inh	BAZ2B inh	G9a block	CtBP-E1A inh	Six1-Eya2 inh
N#Cc1c(-c2cccc(Br)c2)cc(-c2ccco2)[nH]c1=O	?	-3%	45µM*	11µM*	5	-5
O=C(O)C(=O)/C(=C\c1ccc(Cl)cc1)c1ccc2ccccc2n1	22µM*	38%	?	8%	-1	0
N#C/C(=C\c1cc([N+](=O)[O-])c(N2CCOCC2)cc1N1CCOCC1)c1nc2ccccc2[nH]1	?	-23%	7%	-39%[59 µM]	-29	?
CC(Sc1nnc(-c2cc3ccccc3o2)n1-c1ccccc1)C(=O)O (stereo not drawn)	-18%	30%	6%	8.9µM*	5	3
N#Cc1nc(-c2cccs2)oc1NCc1ccco1	?	-19%	?	-33%[59 µM]	-5	-10
C/C(=N\O)C1(C)N(O)C(C)(C)C(c2ccco2)=[N+]1[O-] (stereo not drawn)	-5%	43%	-2%	41%[59 µM]	1	0
CCOc1cccc(C2C(C(=O)c3ccc(C)o3)=C(O)C(=O)N2c2nccs2)c1 (stereo not drawn)	?	21%	?	6.3µM*	-1	-3
COc1cccc(N2C(=O)[C@H]3C(C(=O)c4cnccn4)=NN[C@H]3C2=O)c1	50µM*	46%	50µM*	?	-1	-9
C/C=C(\C)C(=O)NCCN1C2=NC[C@H](C)N2C[C@@H]1Cc1ccc(OC)cc1	-14%	38%	-6%	·	-1	-7
Cc1c(C)c2cccnc2c2ncccc12	10µM*	33%	5.6µM*	·	-95*	-92*
O=C(O)COc1ccc(Oc2ccccc2)cc1	-4%	33%	-6%	6%[59 µM]	5	11
N#CC1=C(N)Oc2n[nH]c(-c3ccc(F)cc3)c2C1c1cccnc1 (stereo not drawn)	-25%	18%	1%	?	-8	-7
COc1ccc2c(CN3CCCC3)cc(=O)oc2c1	·	·	·	·	5	1
Cc1ccc(C2C(C(=O)c3cc4ccccc4o3)=C(O)C(=O)N2c2cc(C)on2)cc1 (stereo not drawn)	?	-25%[57 µM]	?	0%[0.0925 µM]	-2	-9
COc1ccc(CC(=O)NNC(=O)c2cccs2)cc1OC	32µM*	16%	-6%	2%	6	5
Cc1cc(S(=O)(=O)Nc2ccc(N(C)C)cc2)c(C)s1	50µM*	-18%	45µM*	?	-22	-25
O=C1CC(N2CCN(c3ccc(O)cc3)CC2)C(=O)N1Cc1cccs1 (stereo not drawn)	56µM*	?	-9%	-3%[12.7 µM]	11	11
COc1ccc(CCNC(=O)Cc2c(C)c3cc4c(C(C)(C)C)coc4c(C)c3oc2=O)cc1	-3%	54%	2%	-1%[59 µM]	·	·
CCN(c1ccc(NC(=O)COC(=O)/C=C/c2cccs2)cc1)C(C)C	22µM*	35µM*	18µM*	8.9µM*	?	?
O=[N+]([O-])c1ccccc1S(=O)(=O)N1CCN(C2CCCC2)CC1	1.8µM*	?	79µM*	·	0	-1
COc1cc(C(=O)NNC(=O)CCOc2cccc(Br)c2)cc(OC)c1OC	1%	31%	-1%	-28%[2.33 µM]	7	-9
COc1cc(NC(=O)CCc2c(C)n(C)c3cc(-c4ccccc4C)nn3c2=O)cc(OC)c1OC	-10%	32%[57 µM]	3%	10%[59 µM]	·	·
Cc1ccc2c(c1)c1c(c(=O)n(Cc3ccccc3)c(=O)n1CC(=O)NCc1ccccc1Cl)n2C	1%	48%	2%	2%[59 µM]	·	·
COc1ccc(N(CC(=O)NCc2ccco2)S(=O)(=O)c2ccc(C)cc2)cc1OC	-19%	13%	4%	20%	17	6
Cc1ccc(NC(=O)c2cc3ccccc3cc2O)cc1	-13%	23%	-17%	8%	8	11
Cc1ccc(C2(C)NC(=O)N(CC(=O)Nc3nc(-c4ccccn4)cs3)C2=O)cc1 (stereo not drawn)	40µM*	32µM*	79µM*	-2%[0.501 µM]	?	-92*
CCOCCCn1c(=S)[nH]c2cc(C(=O)N3CCN(C)CC3)ccc2c1=O	22µM*	15%	?	?	-7	4

Compound activity: PubChem, National Center for Advancing Translational Sciences (NCATS)
